Assay results as given in PubChem BioAssay AID598 (SRMLSC, 2007).
Screen size: about 85,000 compounds; about 5,100 (6%) were called active. The list comes from a sample in which actives are over-represented; it also holds similar structures and randomly drawn compounds. Unmarked numbers belong to inactive results.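 Rule for the calls: active = viability at or below 40%; inactive = viability above 40%.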

Assay: proliferation blockers of H69AR lung cancer cells, primary screen, cell-based, human, 86K library (AID 598);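 note: multidrug resistant small cell line overexpressing MRP-1 efflux transporter; 100% = mean luminescence of untreated control wells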
Details: H69AR lung tumor viability, ATP luminescence, 72 h; at 10 µM; active compounds read low

| SMILES | viability |
| --- | --- |
| CCOc1ccc(N(CC(=O)OC)S(=O)(=O)c2c(C)noc2C)cc1 | 96.6% |
| Cc1ccc(S(=O)(=O)N(C)C2(C)CCS(=O)(=O)C2)cc1 (stereo unspecified) | 109% |
| CCOc1ccccc1C(=O)NCCCn1ccnc1 | 98.9% |
| CC1CC2=C(CC1/C=N/NC(N)=S)C(C)(C)CCC2 (stereo unspecified) | 2.3% (active) |
| Cc1ccc(C(C(=O)NC2CCCC2)N(Cc2ccco2)C(=O)CCC(=O)Nc2ccccn2)cc1 (stereo unspecified) | 69.7% |
| CCc1ccc(CNC(=O)C2CC(=O)N(CCc3ccc(C)cc3)C2)cc1 (stereo unspecified) | 99.5% |
| COc1ccc(-n2nnnc2SCC(=O)c2ccc(OC)c(OC)c2)cc1 | 92% |
| CCN1CCN(c2ncnc3c2oc2nc(C)c4c(c23)CC(C)(C)OC4)CC1 | 81.8% |
| CN1CCN(CC(=O)Nc2sc3c(c2C#N)CCC(C(C)(C)C)C3)CC1 (stereo unspecified) | 2.42% (active) |
| Cc1cccc(-n2c(O)c(C=Nc3ccccc3N)c(=O)[nH]c2=O)c1 | 10% (active) |
| C#CCN(N(C)c1ncc(C(F)(F)F)cc1Cl)S(=O)(=O)c1ccc2ccccc2c1 | 84% |
| c1ccc2c(NCC3CCCO3)nc(-c3ccncc3)nc2c1 (stereo unspecified) | 35.5% (active) |
| COc1ccc(C(=O)NN(C)c2nc(-c3ccccc3)cc(C)c2S(C)(=O)=O)cc1 | 85% |
| CN(C)S(=O)(=O)c1cccc(C(=O)Nc2cccnc2)c1 | 89.9% |
| O=C(CCN1c2ccccc2Sc2ccccc21)Nc1ccccc1 | 70.8% |
| COc1ccc(CN(CC(=O)NC2CCCC2)C(=O)CCC(=O)Nc2cc(C)on2)cc1 | 96.3% |
| Cc1ccc(N(CC(=O)Nc2cccc(N(C)S(C)(=O)=O)c2)S(C)(=O)=O)cc1 | 85.4% |
| Cc1oc(-c2ccccc2Cl)[n+]([O-])c1C | 85.9% |
| CN(Cc1ccccc1)C(=O)CCNC(=O)Cn1cnc2ccccc2c1=O | 93.7% |
| CCn1c(SCC(=O)Nc2nc3ccc(OC)cc3s2)nnc1-c1ccoc1C | 58.8% |
| COc1ccc(C(C#N)Nc2ccccc2C)cc1 (stereo unspecified) | 88.9% |
| Cc1nnc(SCC(=O)NCc2ccccc2)s1 | 96.4% |
| CCOc1ccccc1N=C1NC(=O)CS1 | 85.9% |
| Cc1ccc(S(=O)(=O)Oc2ccc(/C=N/NC(=O)c3c(Cl)cnn3C)cc2)cc1 | 79.2% |
| CCOc1ccc(Cn2nnc(C(=O)NCc3ccccc3)c2N)cc1 | 90.5% |
| CCNS(=O)(=O)c1ccc(NC(=O)Nc2cccc(C(F)(F)F)c2)cc1 | 9.94% (active) |
